In the supplement of paper PMC11732987, “Enantioselective OTUD7B fragment discovery through chemoproteomics screening and high-throughput optimisation” (Communications Chemistry, 2025):

Assays:
Assay in all cases: log2 ratio of Biotin-Ahx-Ub-VS probe labelling (fragment/DMSO); higher = less target engagement (more negative = stronger competition), active = hit call of the paper (q ≤ 0.05, log2 ratio ≤ -1)
Conditions in all cases: compound concentration: 200 uM; treatment time: 3 h
USP34 = USP34 (UniProt Q70CQ2)
USP34, sequence (Q70CQ2 whole entry, the tested form may be a part): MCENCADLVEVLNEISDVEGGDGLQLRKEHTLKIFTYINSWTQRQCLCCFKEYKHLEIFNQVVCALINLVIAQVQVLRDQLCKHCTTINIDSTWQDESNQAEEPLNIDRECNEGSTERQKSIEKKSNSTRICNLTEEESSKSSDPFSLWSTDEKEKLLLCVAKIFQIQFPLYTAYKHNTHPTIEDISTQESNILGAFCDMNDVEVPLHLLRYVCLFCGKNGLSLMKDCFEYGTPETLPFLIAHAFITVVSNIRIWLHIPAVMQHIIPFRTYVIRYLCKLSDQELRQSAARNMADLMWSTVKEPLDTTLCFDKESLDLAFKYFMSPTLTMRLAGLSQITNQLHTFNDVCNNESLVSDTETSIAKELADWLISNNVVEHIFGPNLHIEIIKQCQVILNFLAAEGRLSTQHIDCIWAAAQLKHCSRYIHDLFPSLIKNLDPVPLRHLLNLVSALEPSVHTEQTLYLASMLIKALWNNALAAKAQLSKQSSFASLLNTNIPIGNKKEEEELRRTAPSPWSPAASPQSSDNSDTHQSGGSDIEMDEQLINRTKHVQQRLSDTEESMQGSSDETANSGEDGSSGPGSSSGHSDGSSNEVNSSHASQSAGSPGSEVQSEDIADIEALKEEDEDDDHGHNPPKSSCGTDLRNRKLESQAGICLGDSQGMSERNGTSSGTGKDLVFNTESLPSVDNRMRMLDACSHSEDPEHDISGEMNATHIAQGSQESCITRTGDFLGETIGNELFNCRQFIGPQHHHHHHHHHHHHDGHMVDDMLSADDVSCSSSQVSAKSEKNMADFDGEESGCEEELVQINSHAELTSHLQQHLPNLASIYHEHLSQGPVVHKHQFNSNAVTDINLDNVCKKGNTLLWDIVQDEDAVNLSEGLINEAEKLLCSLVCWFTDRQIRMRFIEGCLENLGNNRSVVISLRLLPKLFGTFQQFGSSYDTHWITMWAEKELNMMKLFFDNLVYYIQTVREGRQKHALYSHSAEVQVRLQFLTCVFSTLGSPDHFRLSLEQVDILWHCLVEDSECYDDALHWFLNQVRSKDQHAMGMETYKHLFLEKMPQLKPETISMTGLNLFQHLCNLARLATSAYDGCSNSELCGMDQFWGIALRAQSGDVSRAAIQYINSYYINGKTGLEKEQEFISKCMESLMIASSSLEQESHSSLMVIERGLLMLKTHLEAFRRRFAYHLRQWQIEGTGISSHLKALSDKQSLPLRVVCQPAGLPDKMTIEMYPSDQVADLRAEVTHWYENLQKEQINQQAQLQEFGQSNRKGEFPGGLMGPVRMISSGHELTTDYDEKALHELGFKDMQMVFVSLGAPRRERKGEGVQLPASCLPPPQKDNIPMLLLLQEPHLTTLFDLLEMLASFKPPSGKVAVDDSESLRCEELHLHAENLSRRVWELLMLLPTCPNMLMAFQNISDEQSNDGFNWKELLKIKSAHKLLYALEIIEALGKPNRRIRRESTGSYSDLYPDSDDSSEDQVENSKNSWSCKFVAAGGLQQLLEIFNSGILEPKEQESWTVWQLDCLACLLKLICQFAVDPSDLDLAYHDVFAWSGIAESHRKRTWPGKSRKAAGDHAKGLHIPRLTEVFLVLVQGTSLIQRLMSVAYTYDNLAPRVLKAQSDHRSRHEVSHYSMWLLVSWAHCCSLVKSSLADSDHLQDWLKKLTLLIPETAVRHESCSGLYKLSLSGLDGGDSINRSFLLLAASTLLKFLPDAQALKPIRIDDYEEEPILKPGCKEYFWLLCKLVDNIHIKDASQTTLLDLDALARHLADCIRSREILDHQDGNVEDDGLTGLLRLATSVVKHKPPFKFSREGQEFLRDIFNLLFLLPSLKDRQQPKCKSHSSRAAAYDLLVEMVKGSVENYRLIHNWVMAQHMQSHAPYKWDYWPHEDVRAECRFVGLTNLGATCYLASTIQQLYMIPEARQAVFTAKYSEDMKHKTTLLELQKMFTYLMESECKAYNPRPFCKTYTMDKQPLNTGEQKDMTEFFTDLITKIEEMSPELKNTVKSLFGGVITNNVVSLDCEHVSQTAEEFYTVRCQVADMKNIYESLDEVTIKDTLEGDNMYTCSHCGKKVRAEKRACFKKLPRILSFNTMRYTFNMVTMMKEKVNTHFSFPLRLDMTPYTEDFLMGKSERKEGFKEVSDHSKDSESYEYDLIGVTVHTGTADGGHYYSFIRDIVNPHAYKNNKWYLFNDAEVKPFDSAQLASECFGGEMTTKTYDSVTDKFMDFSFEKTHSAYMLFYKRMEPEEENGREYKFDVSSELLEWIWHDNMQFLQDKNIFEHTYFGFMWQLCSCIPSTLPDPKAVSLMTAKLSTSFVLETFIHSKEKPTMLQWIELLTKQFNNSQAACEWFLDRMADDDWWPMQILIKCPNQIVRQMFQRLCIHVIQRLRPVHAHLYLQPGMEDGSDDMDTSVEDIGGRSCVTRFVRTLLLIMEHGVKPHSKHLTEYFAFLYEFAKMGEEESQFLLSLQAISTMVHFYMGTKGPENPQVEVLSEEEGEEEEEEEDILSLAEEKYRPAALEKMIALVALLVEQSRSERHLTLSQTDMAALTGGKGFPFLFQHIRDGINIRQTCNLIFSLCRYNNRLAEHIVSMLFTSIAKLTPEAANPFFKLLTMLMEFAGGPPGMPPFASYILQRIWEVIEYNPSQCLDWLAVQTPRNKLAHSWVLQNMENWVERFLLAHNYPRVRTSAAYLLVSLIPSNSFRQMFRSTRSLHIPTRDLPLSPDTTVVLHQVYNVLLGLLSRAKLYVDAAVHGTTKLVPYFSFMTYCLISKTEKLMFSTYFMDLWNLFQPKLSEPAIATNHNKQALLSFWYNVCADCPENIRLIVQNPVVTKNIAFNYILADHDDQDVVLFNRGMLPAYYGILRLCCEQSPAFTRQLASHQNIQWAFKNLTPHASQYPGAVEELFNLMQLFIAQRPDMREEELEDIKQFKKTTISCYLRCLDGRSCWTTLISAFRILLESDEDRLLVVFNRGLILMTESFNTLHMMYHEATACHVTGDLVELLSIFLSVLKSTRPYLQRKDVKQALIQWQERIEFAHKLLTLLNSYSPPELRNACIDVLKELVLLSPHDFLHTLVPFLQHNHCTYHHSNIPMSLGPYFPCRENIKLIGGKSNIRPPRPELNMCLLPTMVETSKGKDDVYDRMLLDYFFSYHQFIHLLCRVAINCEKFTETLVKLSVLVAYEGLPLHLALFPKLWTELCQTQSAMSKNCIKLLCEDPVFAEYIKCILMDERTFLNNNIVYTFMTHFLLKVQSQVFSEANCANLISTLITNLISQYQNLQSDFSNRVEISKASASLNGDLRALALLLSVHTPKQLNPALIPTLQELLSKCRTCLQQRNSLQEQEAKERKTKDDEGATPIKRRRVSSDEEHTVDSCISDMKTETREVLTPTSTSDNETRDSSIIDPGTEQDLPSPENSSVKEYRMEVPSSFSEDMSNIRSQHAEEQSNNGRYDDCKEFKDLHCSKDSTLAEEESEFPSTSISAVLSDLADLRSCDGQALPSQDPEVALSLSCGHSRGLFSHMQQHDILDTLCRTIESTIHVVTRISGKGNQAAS
Procedure, shortened: (§1)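 The table lists average log2 ratios of fragment over vehicle, from an unpaired t-test on global-median-normalised Spectronaut label-free quantities. Proteins with ≥2 unique peptides were used. Samples were HEK293T lysate (495 µg) treated in triplicate with fragment at 200 µM or vehicle for 3 h, then with Biotin-Ahx-Ub-VS (0.5 µM final) for 1 h, with labelled DUBs NeutrAvidin-enriched and run by diaPASEF LC-MS/MS.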

USP36 = target: T1, USP36 (UniProt Q9P275)
T1 sequence (whole entry): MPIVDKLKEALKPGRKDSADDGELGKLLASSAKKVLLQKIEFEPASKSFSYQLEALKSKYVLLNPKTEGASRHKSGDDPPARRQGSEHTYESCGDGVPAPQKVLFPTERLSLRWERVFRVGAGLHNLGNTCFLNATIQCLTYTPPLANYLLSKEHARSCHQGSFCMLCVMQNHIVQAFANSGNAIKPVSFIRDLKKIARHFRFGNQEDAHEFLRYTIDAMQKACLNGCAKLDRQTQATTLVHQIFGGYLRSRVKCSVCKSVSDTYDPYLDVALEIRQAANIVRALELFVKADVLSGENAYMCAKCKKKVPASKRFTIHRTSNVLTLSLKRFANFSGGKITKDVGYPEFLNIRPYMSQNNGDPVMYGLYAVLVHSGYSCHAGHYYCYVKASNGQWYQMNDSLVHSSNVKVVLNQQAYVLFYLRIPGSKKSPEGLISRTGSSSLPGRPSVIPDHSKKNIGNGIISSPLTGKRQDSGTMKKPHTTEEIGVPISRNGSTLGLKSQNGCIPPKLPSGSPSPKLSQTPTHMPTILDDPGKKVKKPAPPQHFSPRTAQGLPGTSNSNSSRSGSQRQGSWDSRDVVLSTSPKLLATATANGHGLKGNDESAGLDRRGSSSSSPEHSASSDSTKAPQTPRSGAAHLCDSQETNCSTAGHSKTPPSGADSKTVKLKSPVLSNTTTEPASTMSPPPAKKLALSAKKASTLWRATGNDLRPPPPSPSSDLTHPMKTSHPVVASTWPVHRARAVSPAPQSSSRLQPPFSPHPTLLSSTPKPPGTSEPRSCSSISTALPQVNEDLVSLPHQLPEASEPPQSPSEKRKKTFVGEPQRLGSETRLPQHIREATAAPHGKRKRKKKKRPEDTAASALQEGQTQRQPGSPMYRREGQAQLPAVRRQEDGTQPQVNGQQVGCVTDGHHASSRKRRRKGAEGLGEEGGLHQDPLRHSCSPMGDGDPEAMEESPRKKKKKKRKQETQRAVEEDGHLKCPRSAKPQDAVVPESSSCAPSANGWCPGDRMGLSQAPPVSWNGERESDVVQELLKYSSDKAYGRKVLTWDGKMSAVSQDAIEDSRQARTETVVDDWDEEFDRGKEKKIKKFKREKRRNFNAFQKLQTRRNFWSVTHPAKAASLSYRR
Procedure, shortened: as §1

USP38 = target: T2, USP38 (UniProt Q8NB14)
T2 sequence (whole entry): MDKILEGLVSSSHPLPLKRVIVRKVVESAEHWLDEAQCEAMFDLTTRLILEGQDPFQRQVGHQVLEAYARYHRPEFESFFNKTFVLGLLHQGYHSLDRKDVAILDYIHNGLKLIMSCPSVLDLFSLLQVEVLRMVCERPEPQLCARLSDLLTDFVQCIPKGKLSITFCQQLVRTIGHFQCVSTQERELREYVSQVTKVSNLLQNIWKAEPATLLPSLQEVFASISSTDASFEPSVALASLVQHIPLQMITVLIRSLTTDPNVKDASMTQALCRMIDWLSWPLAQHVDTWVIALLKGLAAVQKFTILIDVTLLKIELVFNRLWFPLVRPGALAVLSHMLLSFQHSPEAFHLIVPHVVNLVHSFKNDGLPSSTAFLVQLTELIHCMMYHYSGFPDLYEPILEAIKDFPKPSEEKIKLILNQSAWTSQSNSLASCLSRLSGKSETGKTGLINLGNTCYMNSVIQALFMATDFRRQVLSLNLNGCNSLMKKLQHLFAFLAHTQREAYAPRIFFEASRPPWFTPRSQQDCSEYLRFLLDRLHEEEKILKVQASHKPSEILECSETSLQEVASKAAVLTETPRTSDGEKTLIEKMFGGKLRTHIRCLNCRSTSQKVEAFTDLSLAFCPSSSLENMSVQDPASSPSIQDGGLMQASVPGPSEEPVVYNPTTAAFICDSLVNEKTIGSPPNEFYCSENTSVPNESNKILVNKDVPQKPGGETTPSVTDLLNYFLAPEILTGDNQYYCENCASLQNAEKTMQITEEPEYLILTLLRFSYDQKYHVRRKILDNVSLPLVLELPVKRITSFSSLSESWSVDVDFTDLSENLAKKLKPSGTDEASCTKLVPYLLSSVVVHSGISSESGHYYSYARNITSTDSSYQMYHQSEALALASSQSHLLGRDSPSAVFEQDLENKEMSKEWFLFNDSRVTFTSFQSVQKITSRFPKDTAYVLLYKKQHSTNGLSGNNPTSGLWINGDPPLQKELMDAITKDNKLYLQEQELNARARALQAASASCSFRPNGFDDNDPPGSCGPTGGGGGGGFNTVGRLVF
Procedure, shortened: as §1

USP39 = target: T3, USP39 (UniProt Q53GS9)
T3 sequence (whole entry): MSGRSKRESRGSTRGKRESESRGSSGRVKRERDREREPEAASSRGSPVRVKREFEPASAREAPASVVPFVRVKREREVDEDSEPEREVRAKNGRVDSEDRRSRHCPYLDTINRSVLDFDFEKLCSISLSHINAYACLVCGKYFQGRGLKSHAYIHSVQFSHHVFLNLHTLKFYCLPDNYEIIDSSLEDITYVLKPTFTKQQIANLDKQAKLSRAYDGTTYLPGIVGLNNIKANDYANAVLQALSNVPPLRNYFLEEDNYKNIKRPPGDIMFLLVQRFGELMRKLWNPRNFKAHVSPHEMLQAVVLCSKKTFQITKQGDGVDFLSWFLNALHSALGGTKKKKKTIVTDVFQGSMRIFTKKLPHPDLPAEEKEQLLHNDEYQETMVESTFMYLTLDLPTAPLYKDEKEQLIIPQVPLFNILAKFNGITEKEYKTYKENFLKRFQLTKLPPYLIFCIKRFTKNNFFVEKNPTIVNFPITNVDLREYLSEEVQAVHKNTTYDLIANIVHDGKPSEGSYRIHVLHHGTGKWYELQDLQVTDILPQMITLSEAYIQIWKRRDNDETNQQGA
Procedure, shortened: as §1

USP4 = target: T4, USP4 (UniProt Q13107)
T4 sequence (whole entry): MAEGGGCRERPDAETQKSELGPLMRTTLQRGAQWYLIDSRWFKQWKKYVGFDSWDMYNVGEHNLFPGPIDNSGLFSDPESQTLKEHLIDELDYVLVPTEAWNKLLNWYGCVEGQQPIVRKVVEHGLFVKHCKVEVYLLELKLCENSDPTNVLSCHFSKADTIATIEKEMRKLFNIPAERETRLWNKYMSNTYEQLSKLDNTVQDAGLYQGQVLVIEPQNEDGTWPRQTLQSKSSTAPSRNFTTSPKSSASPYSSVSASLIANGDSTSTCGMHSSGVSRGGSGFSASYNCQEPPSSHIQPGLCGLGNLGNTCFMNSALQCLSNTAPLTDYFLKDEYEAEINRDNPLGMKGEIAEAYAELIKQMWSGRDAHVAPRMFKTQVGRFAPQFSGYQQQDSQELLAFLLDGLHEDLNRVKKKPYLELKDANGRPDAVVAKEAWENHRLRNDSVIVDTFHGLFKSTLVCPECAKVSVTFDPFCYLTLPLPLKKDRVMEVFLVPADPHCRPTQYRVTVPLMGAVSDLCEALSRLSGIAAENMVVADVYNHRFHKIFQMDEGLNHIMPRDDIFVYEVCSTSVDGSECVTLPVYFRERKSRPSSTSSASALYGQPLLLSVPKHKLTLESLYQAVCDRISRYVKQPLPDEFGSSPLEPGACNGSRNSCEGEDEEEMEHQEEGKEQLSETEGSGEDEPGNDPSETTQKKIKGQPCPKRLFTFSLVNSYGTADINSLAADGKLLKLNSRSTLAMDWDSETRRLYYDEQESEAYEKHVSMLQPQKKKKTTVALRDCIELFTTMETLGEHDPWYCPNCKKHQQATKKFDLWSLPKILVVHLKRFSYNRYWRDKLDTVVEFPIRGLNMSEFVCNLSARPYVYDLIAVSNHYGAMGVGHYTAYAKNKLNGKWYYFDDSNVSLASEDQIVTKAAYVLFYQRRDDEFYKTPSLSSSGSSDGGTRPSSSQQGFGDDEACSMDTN
Procedure, shortened: as §1

Measured: log2 ratio of Biotin-Ahx-Ub-VS probe labelling

CC(NC(=O)CCl)c1cnn(C2CC2)c1 (stereo not given)
inactive: USP34 -0.133 | USP36 -0.123 | USP38 -0.144 | USP39 -0.0478 | USP4 -0.409
